Measured values reported in the OligoGym collection.

Molecular target: ENAM
Test: pooled miR-30 sensor sort-seq; sequence = guide strand
Settings: shRNA
Also: reference of the scale not given here.

Sequence	sensor-assay potency score (higher = more potent)
TAGTCTTGTAGAGCTAGTGGAT	-0.371
TTGAGCTTCCTCTTCGGGCTGA	1.2
TAAATTGTTCCTCAGTAGCTAA	-0.863
TTTAGGAGGATCTTCTTCTTTG	-0.209
TTATTTGTTCTTTTGGACCCAG	0.0187
TACTGTTGAGAGTTTCTCCAGG	0.393
TGAAATACCACTGTCTTCCTGA	0.779
TTGAACTTGTTGATTTCTGTAA	0.247
TTGAGGTATATTGTTCACCTTC	-0.314
TATAATTTGATTTATTAACTTC	-0.315
TAGAGCTAGTGGATTGTCCTTG	0.779
